{"source": "paper PMC5540273", "about": "(PLoS ONE, 2017);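 also: KINOMEscan kinase panel screen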"}
{"tested_on": "T1, VPS34", "T1 construct": "gene PIK3C3", "settings": "concentration: 1 μM, replicates: in singlicate; n = 1", "units": {"%Inh": "%"}}
{"smiles": "CC(C)(C)OC(=O)NC1CCCN(c2cc(-c3ccc4c(N)n[nH]c4c3)nc(N)n2)C1", "note": "(centres unmarked) [GSK2286096]", "%Inh": 0}
{"smiles": "Fc1cccc(COc2ccc(Nc3ncnc4sc(-c5ccc[nH]5)cc34)cc2Cl)c1", "note": "[GW707818]", "%Inh": 0}
{"smiles": "COc1cc2c(Nc3cccc(NC(=O)c4ccccc4)c3)ncnc2cc1OCCCN1CCOCC1", "note": "[GSK223810]", "%Inh": 0}
{"smiles": "O=C(c1ccc(-c2cc(-c3c[nH]nc3-c3ccccn3)ccn2)cc1)N1CCCC1", "note": "[GW792479]", "%Inh": 26}
{"smiles": "Cc1ccc(C)c(NC(=O)NCCNc2ccnc(Nc3ccc(F)cc3)n2)c1", "note": "[GSK1379878]", "%Inh": 0}
{"smiles": "CC(=O)Nc1n[nH]c2ncc(-c3ccccc3)cc12", "note": "[SB-548492]", "%Inh": 7}
{"smiles": "Cl.Cn1ccc(-c2cccc(Nc3ccnc4cc(-c5nccs5)ccc34)c2)n1", "note": "[GW525701]", "%Inh": 0}
{"smiles": "O=C(CCO)NCCn1ccc2ncnc(Nc3ccc(Oc4cccc(C(F)(F)F)c4)c(Cl)c3)c21", "%Inh": 0}
{"smiles": "O=C(Nc1n[nH]c2nc(-c3ccco3)c(Br)cc12)c1ccc(CN2CCCC2)cc1.O=C(O)[C@H](O)[C@@H](O)C(=O)O", "note": "[SB-742352]", "%Inh": 0}
{"smiles": "Oc1ccc2ncnc(Nc3ccc(OCc4ccccc4)cc3)c2c1", "note": "[GI262866]", "%Inh": 0}
{"smiles": "NC(=O)c1sc(-n2cnc3ccccc32)cc1OCc1ccccc1F", "note": "[GSK1024306]", "%Inh": 31}
{"smiles": "Fc1cccc(COc2ccc(Nc3ncnc4nn5ccccc5c34)cc2Cl)c1", "note": "[GW689066]", "%Inh": 60}
{"smiles": "O=c1cc(N2CCOCC2)nc2n(Cc3cccc(Cl)c3)ccn12", "note": "[GSK2296823]", "%Inh": 93.3}
{"smiles": "O=C(Nc1ccccc1)Nc1ccc(Oc2ccc3nccn3n2)cc1", "%Inh": 14}
{"smiles": "Fc1cccc(COc2ccc(Nc3ncnc4cc[nH]c34)cc2Cl)c1", "%Inh": 18}
{"smiles": "C[C@@H]1CCN(C(=O)CO)C[C@@H]1N(C)c1ncnc2[nH]ccc12", "%Inh": 0}
{"smiles": "FC(F)(F)c1ccc(-c2nn3ncccc3c2-c2ccnc(Nc3cccc(C(F)(F)F)c3)n2)cc1", "note": "[GW828205]", "%Inh": 8}
{"smiles": "CSc1nn2c(=O)cc(N3CCOCC3)nc2n1Cc1cccc(Cl)c1Cl", "note": "[GSK2347225]", "%Inh": 97.1}
{"smiles": "Cl.c1ccc(Cn2ccc3cc(Nc4ncnc5ccccc45)ccc32)cc1", "note": "[GW275568]", "%Inh": 0}
{"smiles": "CCCc1ccc(S(=O)(=O)NC2CCN(c3ccnc(Nc4ccc(OC)cc4)n3)C2)cc1", "note": "(centres unmarked) [GSK1379737]", "%Inh": 36}
{"smiles": "CCn1c(-c2ccncc2)nc2cnccc21", "note": "[SB-735216]", "%Inh": 25}
{"smiles": "Nc1nc(-c2ccc3c(N)n[nH]c3c2)cc(N2CCCCC2)n1", "note": "[GSK2228768]", "%Inh": 0}
{"smiles": "COC(=O)c1cccc(NC(=O)NCCNc2ccnc(Nc3ccc(F)cc3)n2)c1", "note": "[GSK1379883]", "%Inh": 10}
{"smiles": "CC(C)(C)c1ccc(-n2cnc3c(N)ncnc32)cc1", "note": "[SKF-97263]", "%Inh": 0}
{"smiles": "Cc1cc(N2CCC(NS(=O)(=O)c3ccc(F)cc3)CC2)nc(Nc2cccc(C#N)c2)n1.O=C(O)C(F)(F)F", "note": "[GSK1653537]", "%Inh": 0}
{"smiles": "CCC(CC)(CC)n1cnc2c(N)ncnc21", "note": "[SKF-97620]", "%Inh": 34}
{"smiles": "OCCOCCn1ccc2ncnc(Nc3ccc(Oc4cccc(Cl)c4)c(Cl)c3)c21", "%Inh": 0}
{"smiles": "COc1ccc(Nc2nccc(N3CCC(NC(=O)c4cccc(NC(C)=O)c4)C3)n2)cc1", "note": "(centres unmarked) [GSK1379732]", "%Inh": 22}
{"smiles": "Cc1ccc(O)cc1Nc1cc(C(F)(F)F)nc2ccc(-c3ccncc3)cc12", "note": "[GW630823]", "%Inh": 0}
{"smiles": "Cn1ccc2ncnc(Nc3ccc(Oc4cccc(Cl)c4)c(Cl)c3)c21", "%Inh": 52}
{"smiles": "Clc1cc(Nc2ncnc3cc[nH]c23)ccc1OCc1ccccn1", "%Inh": 13}
{"smiles": "O=C(NCCCN1CCCC1=O)c1cnc(NCc2cc(Cl)ccc2Cl)nc1NC1CCNCC1", "%Inh": 0}
{"smiles": "COc1ccc(Nc2nccc(N3CCC(NC(=O)Nc4ccc5c(c4)OCO5)C3)n2)cc1", "note": "(centres unmarked) [GSK1379745]", "%Inh": 13}
{"smiles": "Fc1ccc(Nc2nccc(-c3c(-c4ccc(Cl)cc4)nn4ncccc34)n2)cc1F", "note": "[GW829058]", "%Inh": 5}
{"smiles": "C[C@H]1CC[C@@H](C(=O)Nc2ccccc2)CN1c1cc(-c2ccc3c(N)n[nH]c3c2)nc(N)n1", "note": "[GSK2283293]", "%Inh": 0}
